According to the supplement of paper PMC8728848:
Only a selection was taken, and the strongest signals are over-represented in it overall.

Tests used:
Assay in all cases: glycan array binding signal (z-score within array); higher = stronger binding
Conditions in all cases: glycan notation: IUPAC condensed, linker removed
[1] = target: Gal(b1-4)GlcNAc(b1-3)Gal(b1-4)GlcNAc(b1-3)Gal(b1-4)GlcNAc(b1-3)Gal(b1-4)GlcNAc(b1-2)Man(a1-3)[Gal(b1-4)GlcNAc(b1-3)Gal(b1-4)GlcNAc(b1-3)Gal(b1-4)GlcNAc(b1-3)Gal(b1-4)GlcNAc(b1-2)Man(a1-6)]Man(b1-4)GlcNAc(b1-4)[Fuc(a1-6)]GlcNAc
Method in brief: (§1)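 Columns mapping to the same glycan were averaged after glycan names were converted to IUPAC-condensed notation. The data come from 3228 arrays in the Consortium for Functional Glycomics database, limited to those with an available protein sequence. Binding is reported as a within-array Z-score averaged across arrays of one protein sequence and across linkers.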

[2] = target: Gal(b1-4)GlcNAc(b1-3)Gal(b1-4)GlcNAc(b1-3)Gal(b1-4)GlcNAc(b1-3)Gal(b1-4)GlcNAc(b1-3)Gal(b1-4)GlcNAc(b1-2)Man(a1-3)[Gal(b1-4)GlcNAc(b1-3)Gal(b1-4)GlcNAc(b1-3)Gal(b1-4)GlcNAc(b1-3)Gal(b1-4)GlcNAc(b1-3)Gal(b1-4)GlcNAc(b1-2)Man(a1-6)]Man(b1-4)GlcNAc(b1-4)[Fuc(a1-6)]GlcNAc
Method in brief: as §1

[3] = target: Gal(b1-6)Gal
Method in brief: as §1

[4] = target: Gal3S6S(b1-4)GlcNAc6S
Method in brief: as §1

[5] = target: GalNAc(b1-3)Gal(a1-4)Gal(b1-4)GlcNAc
Method in brief: as §1

[6] = target: GlcNAc(a1-4)Gal(b1-4)GalNAc
Method in brief: as §1

[7] = target: GlcNAc(b1-2)Man(a1-3)[GlcNAc(b1-4)][GlcNAc(b1-2)Man(a1-6)]Man(b1-4)GlcNAc(b1-4)[Fuc(a1-6)]GlcNAc
Method in brief: as §1

[8] = target: GlcNAc(b1-3)Gal(b1-4)GlcNAc(b1-3)Gal(b1-4)GlcNAc(b1-2)Man(a1-3)[GlcNAc(b1-3)Gal(b1-4)GlcNAc(b1-3)Gal(b1-4)GlcNAc(b1-2)Man(a1-6)]Man(b1-4)GlcNAc(b1-4)GlcNAc
Method in brief: as §1

[9] = target: GlcNAc6S(b1-3)Gal(b1-4)GlcNAc
Method in brief: as §1

[10] = target: Man(a1-2)Man(a1-3)Man
Method in brief: as §1

[11] = target: Man(a1-2)Man(a1-3)[Man(a1-6)]Man(a1-6)[Man(a1-2)Man(a1-3)]Man(b1-4)GlcNAc(b1-4)GlcNAc
Method in brief: as §1

[12] = target: Man(a1-3)[Man(a1-6)]Man(b1-4)GlcNAc(b1-4)GlcNAc
Method in brief: as §1

[13] = target: Neu5Ac(a2-3)Gal(b1-3)GalNAc
Method in brief: as §1

[14] = target: Neu5Ac(a2-3)Gal(b1-3)GalNAc(b1-4)[Neu5Ac(a2-8)Neu5Ac(a2-3)]Gal(b1-4)Glc
Method in brief: as §1

[15] = target: Neu5Ac(a2-3)Gal(b1-3)GlcNAc(b1-3)GalNAc
Method in brief: as §1

[16] = target: Neu5Ac(a2-3)Gal(b1-4)GlcNAc(b1-3)Gal(b1-4)GlcNAc(b1-3)Gal(b1-4)GlcNAc
Method in brief: as §1

[17] = target: Neu5Ac(a2-3)Gal(b1-4)GlcNAc(b1-3)Gal(b1-4)GlcNAc(b1-3)Gal(b1-4)GlcNAc(b1-2)Man(a1-3)[Neu5Ac(a2-3)Gal(b1-4)GlcNAc(b1-3)Gal(b1-4)GlcNAc(b1-3)Gal(b1-4)GlcNAc(b1-2)Man(a1-6)]GalNAc
Method in brief: as §1

[18] = target: Neu5Ac(a2-3)Gal(b1-4)[Fuc(a1-3)]GlcNAc(b1-2)Man
Method in brief: as §1

[19] = target: Neu5Ac(a2-3)[GalNAc(b1-4)]Gal(b1-4)Glc
Method in brief: as §1

[20] = target: Neu5Ac(a2-6)Gal(b1-4)GlcNAc(b1-2)Man(a1-3)[Man(a1-6)]Man(b1-4)GlcNAc(b1-4)GlcNAc
Method in brief: as §1

[21] = target: Neu5Ac(a2-6)Gal(b1-4)GlcNAc(b1-2)[Neu5Ac(a2-6)Gal(b1-4)GlcNAc(b1-4)]Man(a1-3)[GlcNAc(b1-4)][Neu5Ac(a2-6)Gal(b1-4)GlcNAc(b1-4)Man(a1-6)]Man(b1-4)GlcNAc(b1-4)GlcNAc
Method in brief: as §1

[22] = target: Neu5Ac(a2-6)Gal(b1-4)GlcNAc(b1-3)Gal(b1-4)GlcNAc(b1-2)Man(a1-3)[Neu5Ac(a2-6)Gal(b1-4)GlcNAc(b1-3)Gal(b1-4)GlcNAc(b1-2)Man(a1-6)]GalNAc
Method in brief: as §1

[23] = target: Neu5Ac(a2-6)Gal(b1-4)GlcNAc(b1-3)[Neu5Ac(a2-6)Gal(b1-4)GlcNAc(b1-6)]GalNAc
Method in brief: as §1

[24] = target: Neu5Ac(a2-6)Gal(b1-4)GlcNAc(b1-6)[Gal(b1-3)]GalNAc
Method in brief: as §1

[25] = target: Neu5Ac(a2-6)GalNAc(b1-4)GlcNAc
Method in brief: as §1

[26] = target: Neu5Ac(a2-8)Neu5Ac(a2-3)[Gal(b1-3)GalNAc(b1-4)]Gal(b1-4)Glc
Method in brief: as §1

[27] = target: Neu5Ac(a2-8)Neu5Gc(a2-3)Gal(b1-4)GlcNAc
Method in brief: as §1

B1: PX14367A-bth-493-35-493 (Bacteroides thetaiotaomicron) (protein)
chain: VSSDQVAVAGNAERLFNGAWYNLFEYGTTYANIGYRALQCQDDMMASDVVSRPKYGFNSSYQFNDVAIPSDGRTSFAWYLIYKTIDNCNTAISIKGDSEELRQAQGQALALRAFCYLHLVQHYQFTYLKDKDAPCVPIYTEPTTSGTKPKGKSTVAQVYQQIFDDLNLAQDYLTNYVRKGDGQKFKPNTDVVNGLMARAYLLTGQWGEAAKAAEAARKGYSLMTTTAEYEGFNNISNKEWIWGSPQTLSQSDASYNFYYLDATYVGAYSSFMADPHLMDTFVKGDIRLPLFQWMREGYLGYKKFHMRSDDTADLVLMRSAEMYLIEAEAKVRDGVALDQAVAPLNTLRTARGVGNYDVTGKTKEQVIDEILMERRRELWGEGFGITDVLRNQKAVERMALSEDMQKTEVDCWQEGGSFAKRNPLGHWFLNFPDGKAFSANSSYYLYAIPEKEINANPNL
glycan array binding signal (z-score) [1]: 2.51
glycan array binding signal (z-score) [2]: 6.87
glycan array binding signal (z-score) [3]: -0.332
glycan array binding signal (z-score) [4]: 0.726
glycan array binding signal (z-score) [5]: 4.2
glycan array binding signal (z-score) [6]: -0.551
glycan array binding signal (z-score) [7]: -0.396
glycan array binding signal (z-score) [8]: 1.06
glycan array binding signal (z-score) [9]: -0.213
glycan array binding signal (z-score) [10]: 0.44
glycan array binding signal (z-score) [11]: -0.608
glycan array binding signal (z-score) [12]: 0.166
glycan array binding signal (z-score) [13]: -0.407
glycan array binding signal (z-score) [14]: -0.448
glycan array binding signal (z-score) [15]: -0.042
glycan array binding signal (z-score) [16]: -0.083
glycan array binding signal (z-score) [17]: 1.29
glycan array binding signal (z-score) [18]: -0.443
glycan array binding signal (z-score) [19]: -0.325
glycan array binding signal (z-score) [20]: 0.504
glycan array binding signal (z-score) [21]: -0.361
glycan array binding signal (z-score) [22]: 6.47
glycan array binding signal (z-score) [23]: -0.601
glycan array binding signal (z-score) [24]: 0.377
glycan array binding signal (z-score) [25]: -0.719
glycan array binding signal (z-score) [26]: -0.3
glycan array binding signal (z-score) [27]: 11.1
